Giardia FBPA inh: inhibitors of Giardia lamblia fructose-1,6-bisphosphate aldolase; 0.71% of 290,000 active; AID 2451; purified Giardia FBPA; A8B2U2; Potency, µM (titrated, usually from 59.6 µM), without a hit: at the highest dose activity, negative = inhibition, most hits filed as inhibitors; further: potency means the concentration at half of the fitted maximal effect; on the % scale 0 is the no-effect control and ±100 the full control effect; nearly all actives have a fitted effect of over 55% in size
Target sequence (A8B2U2 whole entry, looked up): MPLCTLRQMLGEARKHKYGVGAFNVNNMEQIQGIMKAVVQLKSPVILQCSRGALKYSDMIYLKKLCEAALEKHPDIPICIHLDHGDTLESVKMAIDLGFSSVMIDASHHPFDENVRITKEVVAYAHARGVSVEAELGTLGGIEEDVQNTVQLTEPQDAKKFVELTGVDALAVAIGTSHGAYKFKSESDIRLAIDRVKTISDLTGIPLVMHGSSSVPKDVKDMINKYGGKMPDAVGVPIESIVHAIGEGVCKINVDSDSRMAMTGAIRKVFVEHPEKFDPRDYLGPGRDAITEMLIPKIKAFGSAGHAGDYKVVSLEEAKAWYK
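40 nM FBPA preincubated 10 min at RT with compound (up to 57.5 uM final), then substrate plus GAPDH/TPI/NAD/arsenate coupling and diaphorase/resazurin added. Fluorescence read after 20 min at RT, 525/598 nm.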
LmPK inhibitor: inhibitors of Leishmania mexicana pyruvate kinase; 0.37% of 290,000 active; AID 1721; Potency, µM (doses to about 57.5 µM), without a hit: top-dose activity change, negative = inhibition, actives largely listed as inhibitors; purified LmPK, Kinase-Glo ATP luminescence, 1 h; further: potency means the concentration at half of the fitted maximal effect; on the % scale 0 is the no-effect control and ±100 the full control effect
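In 50 mM imidazole pH 7.2 with 7 mM MgCl2, LmPK (0.1 nM) turned over PEP (0.5 mM) and ADP (0.1 mM) for 1 h at room temperature. Luciferase read-out of ATP.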
TbPYK inhibitor: blocks Trypanosoma brucei pyruvate kinase; Q57TT1; TbPYK enzyme, Kinase-Glo Plus ATP luminescence, 45 min; Potency, µM (doses to about 76.8 µM), for inactives: top-dose activity, negative = inhibition, most hits filed as inhibitors; 0.12% of 410,000 active; AID 624173; further: potency means the concentration at half of the fitted maximal effect; on the % scale 0 is the no-effect control and ±100 the full control effect; nearly all actives have a fitted effect of over 50% in size
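Glycolytic pyruvate kinase of T. brucei was incubated with substrate, test compound and 130 uM ADP for 45 minutes at room temperature. Luminescent Kinase-Glo Plus signal was measured after 10 minutes.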
Shiga inhibitor: blocks Shiga toxin action in Vero cells | Vero cells, Shiga toxin protein synthesis inhibition reporter | inhibition, % at 38.7 µM | 9.2% of 290,000 active | AID 2315; in the data active means inhibition mostly above about 28%, no sharp cut-off; inactive means mostly below about 43%; further: 0% is about no effect
Sm TGR inh: inhibitors of Schistosoma mansoni thioredoxin glutathione reductase. Q962Y6. purified TGR, DTNB reduction, TNB absorbance 405 nm. Potency, µM (doses to about 114 µM), for the others: top-dose activity change, negative = inhibition, actives largely listed as inhibitors. 3% of 360,000 active. AID 485364; further: potency means the concentration at half of the fitted maximal effect; on the % scale 0 is the no-effect control and ±100 the full control effect; nearly all actives have a fitted effect of over 60% in size
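Kinetic colorimetric format: TGR-catalysed, NADPH-driven DTNB reduction monitored via TNB absorbance. Enzyme dispensed at 20 nM; compound exposure 15 min at room temperature before reaction start.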
Cycloheximide cs: affects cycloheximide protein synthesis inhibition readout, counter-screen. AID 2314. 12% of 300,000 active. cell reporter, cycloheximide protein synthesis inhibition counterscreen. max response, %; in the data active means max response mostly above about 13%, no sharp cut-off; inactive means mostly below about 14%; further: read at 38.3 µM for the half of the compounds with a filed dose; 0% is about no effect
Starred values were filed as active, the others as inactive. This excerpt belongs to a sample that is enriched for hits. Unless noted, the call rests on the fitted dose curve; in most records, active means well fitted curve in the direction sought with a large enough effect; inconclusive means small, poorly fitted or top-dose-only effect, or another doubt; inactive means no such curve, though single readings can be large; an effect the other way counts as inactive or inconclusive.

For Clc1c(-c2nnc3n2CCC3)sc2ccccc12 the results were Giardia FBPA inh 10.2%, LmPK inhibitor 0.5%, TbPYK inhibitor 6.5%, Shiga inhibitor 49.7, Sm TGR inh -12.9% and Cycloheximide cs 15.3*.
CCOc1ccc(CCNC(=O)CSc2nc3ccccc3nc2Cc2ccc(C)cc2)cc1OCC was read as TbPYK inhibitor -2.0% and Sm TGR inh -5.9%.
`Cc1cc([N+](=O)[O-])nn1CC(=O)N/N=C/c1ccccc1F` gave Giardia FBPA inh -1.7%, LmPK inhibitor 1.8%, TbPYK inhibitor 2.7%, Shiga inhibitor 11.1, Sm TGR inh 19.7% and Cycloheximide cs -1.4.
For COc1ccc(C(CNC(=O)c2ccc(-c3ccccc3)cc2)N(C)C)cc1OC (centres undefined) the results were Giardia FBPA inh 15.5%, LmPK inhibitor 0.6%, TbPYK inhibitor -13.0%, Shiga inhibitor 33.9, Sm TGR inh -3.0% and Cycloheximide cs 10.0*.
For CC(=O)c1cccc(N(CC(=O)Nc2ccc(F)cc2)S(C)(=O)=O)c1 the results were Giardia FBPA inh -1.1%, LmPK inhibitor -1.5%, TbPYK inhibitor -5.9%, Shiga inhibitor 41.4*, Sm TGR inh -12.1% and Cycloheximide cs 11.3*.
For CN(CC(=O)NCc1ccc(Cl)cc1)S(=O)(=O)c1cccc2cccnc12 the results were Giardia FBPA inh 1.8%, LmPK inhibitor 3.4%, TbPYK inhibitor 3.6%, Shiga inhibitor 1.0, Sm TGR inh 4.2% and Cycloheximide cs -7.0.
Screening Nc1nc(-c2cc3c(cc2Cl)OCCO3)cs1 returned Giardia FBPA inh 8.8%, LmPK inhibitor -9.8%, TbPYK inhibitor 1.5%, Shiga inhibitor 43.7*, Sm TGR inh 0.2% and Cycloheximide cs 40.2*.
CC(C)CNC(=O)c1ccc(NC(=O)c2cccs2)cc1 was read as Giardia FBPA inh 4.7%, LmPK inhibitor -8.4%, TbPYK inhibitor -2.0%, Shiga inhibitor 62.2*, Sm TGR inh 0.7% and Cycloheximide cs 26.8*.
For CN(C)/C=N/C(=S)Nc1cc(Cl)cc(Cl)c1 the results were Giardia FBPA inh 14.0%, LmPK inhibitor 4.6%, TbPYK inhibitor -0.4%, Shiga inhibitor -6.0 and Cycloheximide cs 3.7.
For Nc1ncnc2c1ncn2[C@@H]1O[C@H](CCC(=O)NCc2ccccc2)[C@@H](O)[C@H]1O the results were TbPYK inhibitor 1.8%.
O=C(N/N=C/c1cc2c(cc1[N+](=O)[O-])OCO2)c1ccc2c(c1)OCO2 was read as Giardia FBPA inh 7.0%, LmPK inhibitor -1.6%, TbPYK inhibitor -20.6%, Shiga inhibitor 12.9, Sm TGR inh 2.2% and Cycloheximide cs 1.9.
O=C(N/N=C/c1ccc2c(c1)OCO2)c1cccnc1 was read as Giardia FBPA inh 5.7%, LmPK inhibitor -16.4%, TbPYK inhibitor -5.5%, Shiga inhibitor 103.5*, Sm TGR inh -0.8% and Cycloheximide cs 48.0*.
Screening Cc1cccc(C(=O)NCC(c2ccco2)S(=O)(=O)c2cccs2)c1 (centres undefined) returned TbPYK inhibitor -2.4% and Sm TGR inh 7.08µM*.
For O=C(CC1CCCCC1)NCc1ccccc1Cl the results were Giardia FBPA inh 6.6%, LmPK inhibitor -2.2%, TbPYK inhibitor -6.9%, Shiga inhibitor 48.8, Sm TGR inh 0.9% and Cycloheximide cs 38.4*.
`CSc1nnc(CNS(=O)(=O)c2ccc(Br)cc2)n1C` gave LmPK inhibitor -3.7%, TbPYK inhibitor -8.8%, Shiga inhibitor 10.7, Sm TGR inh 10.4% and Cycloheximide cs -1.8.
For CCCSc1nc(C)c2cc(C)cc(C)c2n1 the results were Giardia FBPA inh 0.4%, LmPK inhibitor 5.3%, TbPYK inhibitor -9.8%, Shiga inhibitor 17.5, Sm TGR inh inconclusive and Cycloheximide cs 4.2.
`Cc1cc(-c2ccccc2)nc2c(Br)c(=O)[nH]n12` gave Giardia FBPA inh 3.0%, LmPK inhibitor 1.4%, TbPYK inhibitor -11.3%, Shiga inhibitor 14.2, Sm TGR inh 44.7µM* and Cycloheximide cs -3.0.
`O=c1cc(-c2ccc(F)cc2)[nH][nH]1` gave Giardia FBPA inh -3.4%, LmPK inhibitor -0.3%, TbPYK inhibitor -1.1%, Shiga inhibitor 4.4, Sm TGR inh 5.9% and Cycloheximide cs 0.3.
For COc1ccc(NC(=O)c2cc(C)n(Cc3cccs3)c2C)cc1 the results were Giardia FBPA inh -5.8%, LmPK inhibitor -7.6%, TbPYK inhibitor -7.7%, Shiga inhibitor 82.1*, Sm TGR inh -27.0% and Cycloheximide cs 62.1*.
`Cc1ccc(C)c(N2C(=O)N(C)c3ccccc3S2(=O)=O)c1` gave TbPYK inhibitor 1.2% and Sm TGR inh 16.5%.
Screening N=c1n(CC(=O)c2ccc(Br)cc2)c2ccccc2n1Cc1ccccc1 returned TbPYK inhibitor -5.4% and Sm TGR inh -5.2%.
COc1ccc(C(=O)N/N=C(\C)Cn2nc([N+](=O)[O-])cc2C)cc1 was read as Giardia FBPA inh -2.3%, LmPK inhibitor -8.5%, TbPYK inhibitor -1.9%, Shiga inhibitor 58.4*, Sm TGR inh 8.7% and Cycloheximide cs 15.7.
For Nc1nc(-c2ccc3c(c2)CCCC3)cs1 the results were Giardia FBPA inh -10.0%, LmPK inhibitor -9.6%, TbPYK inhibitor -10.0%, Shiga inhibitor 92.6*, Sm TGR inh -8.0% and Cycloheximide cs 35.9*.
`CN(C(=O)c1nc(-c2ccccc2)n(-c2ccccc2)n1)C1CCS(=O)(=O)C1` (centres undefined) gave Giardia FBPA inh 9.3%, LmPK inhibitor 1.0%, TbPYK inhibitor -1.0%, Shiga inhibitor -9.3, Sm TGR inh -5.2% and Cycloheximide cs -7.8.
`COc1ccc(-c2nc3sc(CCNC(=O)C(=O)Nc4ccccc4C#N)c(C)n3n2)cc1` gave TbPYK inhibitor -3.4% and Sm TGR inh 14.5%.
Screening COc1cc(C(=O)NCc2nnc(SCC(=O)Nc3nc4ccccc4s3)o2)cc(OC)c1OC returned Giardia FBPA inh 15.7%, LmPK inhibitor 1.1%, TbPYK inhibitor -3.6%, Shiga inhibitor 45.6*, Sm TGR inh -6.7% and Cycloheximide cs 14.5*.
For Cc1cccc(NC(=O)C2CCN(c3nnc(-n4c(C)ccc4C)s3)CC2)c1C the results were TbPYK inhibitor 0.7% and Sm TGR inh inconclusive.
Cn1cc(Br)c(C(=O)NNC(=O)c2ccccc2)n1 was read as Giardia FBPA inh 0.1%, LmPK inhibitor -6.5%, TbPYK inhibitor -6.0%, Shiga inhibitor -1.2, Sm TGR inh 1.7% and Cycloheximide cs 1.2.
Screening Cc1ccc(CC(=O)Nc2cccc(C)n2)cc1 returned Giardia FBPA inh -1.5%, LmPK inhibitor -0.4%, TbPYK inhibitor -4.1%, Shiga inhibitor 69.0*, Sm TGR inh 3.7% and Cycloheximide cs 33.3*.
`O=c1c2c3c(sc2n(CCN2CCCC2)c(=O)n1Cc1ccco1)CCCCC3` gave Giardia FBPA inh -6.3%, LmPK inhibitor 5.2%, TbPYK inhibitor -4.0%, Shiga inhibitor -20.9, Sm TGR inh 0.1% and Cycloheximide cs 5.1.
Screening O=c1c(-c2cc(F)cc(F)c2)nc2cnc(N3CCOCC3)nc2n1C[C@H]1CCCO1 returned Giardia FBPA inh 2.2%.
